Measurements as given in PubChem BioAssay AID1159580 (chemical genetic matrix, 2015).
“And” between values parts separate entries of the source, which are not always exact repeats. Identical values can stand only once. Among all 5,500 compounds or so, about 2,000 (36%) were called active. Not shown: some 18% with an inconclusive outcome. No stated cut-off is given here; in the data, active means normalized growth mostly below about 0.91 (no sharp cut-off); inconclusive means no clear call, values can overlap the other calls; inactive means mostly above about 0.92. Some of the results follow.

Experiment: chemical genetic growth profiling, strain panel (AID 1159580);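 further: tested at 20 µM; growth read once vehicle control cultures reached saturation at 30 °C; 1 = growth at the plate median or of vehicle wells; lower values mean less growth of the strain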
Conditions: growth OD

Measured: normalized growth

COc1ccc(Cc2nccc3cc(OC)c(OC)cc23)cc1OC
inactive: S. cerevisiae deletion strains, locus YJR066W, strain TOR1, hits give low values 0.975 | S. cerevisiae deletion strains, locus YJR075W, strain HOC1, hits give low values 0.995 | S. cerevisiae deletion strains, locus YKL009W, strain mrt4, hits give low values 0.984 | S. cerevisiae deletion strains, locus YKL068W, hits give low values 0.999 | S. cerevisiae deletion strains, locus YKL085W, strain MDH1 (second series), hits give low values 0.991 | S. cerevisiae deletion strains, locus YKL085W, strain MDH1, hits give low values 0.991 | S. cerevisiae deletion strains, locus YKL160W, strain elf1, hits give low values 1.02 | S. cerevisiae deletion strains, locus YKL190W, strain CNB1, hits give low values 1.01 | S. cerevisiae deletion strains, locus YKR001C, strain vps1, hits give low values 0.961 | S. cerevisiae deletion strains, locus YKR026C, strain gcn3, hits give low values 1 | S. cerevisiae deletion strains, locus YKR091W, strain srl3, hits give low values 0.998 | S. cerevisiae deletion strains, locus YLL001W, strain dnm1, hits give low values 1.01 | S. cerevisiae deletion strains, locus YLL026W, hits give low values 1 | S. cerevisiae deletion strains, locus YLL041C, strain sdh2, hits give low values 1 | S. cerevisiae deletion strains, locus YLR027C, strain aat2, hits give low values 0.994 | S. cerevisiae deletion strains, locus YLR039C, strain RIC1, hits give low values 1 | S. cerevisiae deletion strains, locus YLR058C, strain SHM2, hits give low values 1.02 | S. cerevisiae deletion strains, locus YLR102C, strain apc9, hits give low values 0.988 | S. cerevisiae deletion strains, locus YLR113W, strain HOG1, hits give low values 0.975 | S. cerevisiae deletion strains, locus YLR221C, strain rsa3, hits give low values 1.01 | S. cerevisiae deletion strains, locus YLR258W, strain gsy2, hits give low values 1 | S. cerevisiae deletion strains, locus YLR262C, strain YPT6 (second series), hits give low values 1.01 | S. cerevisiae deletion strains, locus YLR262C, strain YPT6, hits give low values 1.01 | S. cerevisiae deletion strains, locus YLR268W, strain sec22, hits give low values 0.967 | S. cerevisiae deletion strains, locus YLR320W, strain mms22, hits give low values 1.01 | S. cerevisiae deletion strains, locus YLR330W, strain CHS5, hits give low values 1.01 | S. cerevisiae deletion strains, locus YLR342W, strain FKS1 (second series), hits give low values 0.996 | S. cerevisiae deletion strains, locus YLR342W, strain FKS1, hits give low values 1.01 | S. cerevisiae deletion strains, locus YLR357W, strain rsc2, hits give low values 0.972 | S. cerevisiae deletion strains, locus YLR370C, strain arc18, hits give low values 0.992 | S. cerevisiae deletion strains, locus YLR371W, strain rom2, hits give low values 0.999 | S. cerevisiae deletion strains, locus YLR384C, strain iki3, hits give low values 1 | S. cerevisiae deletion strains, locus YLR418C, strain cdc73, hits give low values 0.933 | S. cerevisiae deletion strains, locus YML016C, strain PPZ1, hits give low values 1.01 | S. cerevisiae deletion strains, locus YML032C, strain rad52, hits give low values 0.977 | S. cerevisiae deletion strains, locus YML120C, strain ndi1, hits give low values 1 | S. cerevisiae deletion strains, locus YML124C, strain tub3, hits give low values 0.988 | S. cerevisiae deletion strains, locus YMR058W, strain fet3, hits give low values 1.01 | S. cerevisiae deletion strains, locus YMR078C, strain ctf18, hits give low values 0.991 | S. cerevisiae deletion strains, locus YMR125W, strain sto1, hits give low values 0.994 | S. cerevisiae deletion strains, locus YMR129W, hits give low values 0.998 | S. cerevisiae deletion strains, locus YMR205C, strain PFK2, hits give low values 1.02 | S. cerevisiae deletion strains, locus YMR223W, strain ubp8, hits give low values 0.987 | S. cerevisiae deletion strains, locus YMR231W, strain pep5, hits give low values 1.01 | S. cerevisiae deletion strains, locus YMR307W, strain GAS1, hits give low values 0.988 and 0.997 | S. cerevisiae deletion strains, locus YNL067W, strain RPL9B, hits give low values 1.01 | S. cerevisiae deletion strains, locus YNL071W, strain lat1, hits give low values 1 | S. cerevisiae deletion strains, locus YNL128W, strain TEP1, hits give low values 1.01 and 0.977 | S. cerevisiae deletion strains, locus YNL153C, strain GIM3, hits give low values 1.01 | S. cerevisiae deletion strains, locus YNL175C, strain NOP13, hits give low values 0.988 | S. cerevisiae deletion strains, locus YNL183C, strain NPR1, hits give low values 0.946 | S. cerevisiae deletion strains, locus YNL197C, strain WHI3, hits give low values 0.996 | S. cerevisiae deletion strains, locus YNL209W, strain ssb2, hits give low values 1 | S. cerevisiae deletion strains, locus YNL224C, strain SQS1, hits give low values 0.993 | S. cerevisiae deletion strains, locus YNL233W, strain BNI4, hits give low values 1.02 | S. cerevisiae deletion strains, locus YNL248C, strain rpa49, hits give low values 0.992 | S. cerevisiae deletion strains, locus YNL250W, strain rad50, hits give low values 0.985 | S. cerevisiae deletion strains, locus YNL271C, strain bni1, hits give low values 0.982 | S. cerevisiae deletion strains, locus YNL298W, strain CLA4, hits give low values 0.999 | S. cerevisiae deletion strains, locus YNL307C, strain MCK1, hits give low values 0.98 | S. cerevisiae deletion strains, locus YNL322C, strain KRE1 (second series), hits give low values 1.01 | S. cerevisiae deletion strains, locus YNR049C, strain mso1, hits give low values 0.999 | S. cerevisiae deletion strains, locus YNR052C, strain pop2, hits give low values 0.986 | S. cerevisiae deletion strains, locus YOL006C, strain TOP1, hits give low values 1.02 | S. cerevisiae deletion strains, locus YOL012C, strain htz1 1.11 | S. cerevisiae deletion strains, locus YOL147C, strain pex11, hits give low values 0.988 | S. cerevisiae deletion strains, locus YOR001W, strain rrp6, hits give low values 0.965 | S. cerevisiae deletion strains, locus YOR061W, strain CKA2, hits give low values 1.01 | S. cerevisiae deletion strains, locus YOR069W, strain VPS5, hits give low values 1.01 | S. cerevisiae deletion strains, locus YOR070C, strain gyp1, hits give low values 0.999 | S. cerevisiae deletion strains, locus YOR080W, strain dia2, hits give low values 0.997 | S. cerevisiae deletion strains, locus YOR083W, strain WHI5 (second series), hits give low values 1 | S. cerevisiae deletion strains, locus YOR083W, strain WHI5, hits give low values 1.03 | S. cerevisiae deletion strains, locus YOR106W, strain vam3, hits give low values 1.02 | S. cerevisiae deletion strains, locus YOR136W, strain idh2, hits give low values 0.998 | S. cerevisiae deletion strains, locus YOR144C, strain elg1, hits give low values 1 | S. cerevisiae deletion strains, locus YOR184W, strain ser1, hits give low values 0.984 | S. cerevisiae deletion strains, locus YOR231W, strain MKK1, hits give low values 0.984 | S. cerevisiae deletion strains, locus YOR265W, strain rbl2, hits give low values 1 | S. cerevisiae deletion strains, locus YOR270C, strain vph1, hits give low values 0.998 | S. cerevisiae deletion strains, locus YOR290C, strain snf2, hits give low values 0.993 | S. cerevisiae deletion strains, locus YOR316C, strain cot1, hits give low values 1 | S. cerevisiae deletion strains, locus YPL051W, strain arl3, hits give low values 0.998 | S. cerevisiae deletion strains, locus YPL055C, strain LGE1, hits give low values 0.983 | S. cerevisiae deletion strains, locus YPL078C, strain atp4, hits give low values 0.998 | S. cerevisiae deletion strains, locus YPL106C, strain sse1, hits give low values 1 | S. cerevisiae deletion strains, locus YPL240C, strain hsp82, hits give low values 1.01 | S. cerevisiae deletion strains, locus YPL241C, strain CIN2, hits give low values 1.01 | S. cerevisiae deletion strains, locus YPL256C, strain CLN2, hits give low values 1.02 | S. cerevisiae deletion strains, locus YPR119W, strain clb2, hits give low values 0.99 | S. cerevisiae deletion strains, locus YPR141C, strain kar3, hits give low values 0.988 | S. cerevisiae deletion strains, locus YPR163C, strain tif3, hits give low values 0.974 | S. cerevisiae deletion strains, locus YPR167C, strain met16, hits give low values 0.991 | S. cerevisiae deletion strains, strain wtn01, hits give low values 0.985 | S. cerevisiae strains, strain wild type, hits give low values 1.01
